“And” between values parts separate entries of the source, which are not always exact repeats. Equal entries are not always repeated. Screen size: about 5,500 compounds; about 2,000 (36%) were called active. Roughly 18% stayed inconclusive and do not appear here. Cut-off read from the data, not from the text of the source: active = normalized growth mostly below about 0.91 (no sharp cut-off); inconclusive = no clear call, values can overlap the other calls; inactive = mostly above about 0.92. This is one part of the list.
Assay: chemical genetic growth profiling, strain panel (AID 1159580);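 note: tested at 20 µM; growth read once vehicle control cultures reached saturation at 30 °C; 1 = growth at the plate median or of vehicle wells; lower values mean less growth of the strain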
Details: S. cerevisiae deletion strains, growth OD

Measured: normalized growth

COc1cc(C)c2c(=O)cc(-c3ccccc3)oc2c1
0.914 (inactive) and 0.876 (active): locus YJL095W, strain BCK1, stronger effect = lower value
active: locus YAL030W, strain snc1, stronger effect = lower value 0.928 | locus YBL061C, strain skt5, stronger effect = lower value 0.915 | locus YBR023C, strain chs3, stronger effect = lower value 0.913 | locus YCL011C, strain gbp2, stronger effect = lower value 0.891 | locus YCR088W, strain abp1, stronger effect = lower value 0.92 | locus YDL040C, strain nat1, stronger effect = lower value 0.93 | locus YDR137W, strain rgp1, stronger effect = lower value 0.762 | locus YDR392W, strain spt3, stronger effect = lower value 0.47 | locus YEL003W, strain gim4, stronger effect = lower value 0.893 | locus YER155C, strain BEM2 (second series), stronger effect = lower value 0.505 | locus YGL167C, strain pmr1, stronger effect = lower value 0.913 | locus YGL240W, strain doc1, stronger effect = lower value 0.856 | locus YGL253W, strain hxk2, stronger effect = lower value 0.909 | locus YHR142W, strain chs7, stronger effect = lower value 0.73 | locus YJL095W, strain BCK1 (second series), stronger effect = lower value 0.919 | locus YJL129C, strain trk1, stronger effect = lower value 0.833 | locus YJL164C, strain tpk1, stronger effect = lower value 0.909 | locus YJL166W, strain qcr8, stronger effect = lower value 0.893 | locus YJR066W, strain TOR1, stronger effect = lower value 0.814 | locus YKL160W, strain elf1, stronger effect = lower value 0.884 | locus YKR026C, strain gcn3, stronger effect = lower value 0.92 | locus YLR027C, strain aat2, stronger effect = lower value 0.917 | locus YLR113W, strain HOG1, stronger effect = lower value 0.721 | locus YLR221C, strain rsa3, stronger effect = lower value 0.887 | locus YLR262C, strain YPT6 (second series), stronger effect = lower value 0.757 | locus YLR320W, strain mms22, stronger effect = lower value 0.728 | locus YLR342W, strain FKS1, stronger effect = lower value 0.901 | locus YMR205C, strain PFK2, stronger effect = lower value 0.791 | locus YNL071W, strain lat1, stronger effect = lower value 0.687 | locus YNL183C, strain NPR1, stronger effect = lower value 0.796 | locus YOR184W, strain ser1, stronger effect = lower value 0.866 | locus YOR231W, strain MKK1, stronger effect = lower value 0.857 | locus YOR265W, strain rbl2, stronger effect = lower value 0.922 | locus YOR270C, strain vph1, stronger effect = lower value 0.701 | locus YOR290C, strain snf2, stronger effect = lower value 0.82 | locus YPL051W, strain arl3, stronger effect = lower value 0.904 | locus YPL078C, strain atp4, stronger effect = lower value 0.886
inactive: locus YAL021C, strain ccr4, stronger effect = lower value 0.983 | locus YAL026C, strain drs2, stronger effect = lower value 0.922 | locus YBR009C, strain hhf1, stronger effect = lower value 0.946 | locus YBR021W, strain FUR4, stronger effect = lower value 0.921 | locus YBR171W, strain sec66, stronger effect = lower value 0.911 | locus YBR229C, strain ROT2, stronger effect = lower value 0.984 | locus YBR231C, strain swc5, stronger effect = lower value 0.925 | locus YBR279W, strain paf1, stronger effect = lower value 0.942 | locus YCL016C, strain dcc1, stronger effect = lower value 0.93 | locus YCL029C, strain bik1, stronger effect = lower value 0.968 | locus YCL061C, strain MRC1, stronger effect = lower value 0.927 | locus YCL069W, strain vba3, stronger effect = lower value 0.939 | locus YDL005C, strain med2, stronger effect = lower value 0.956 | locus YDL035C, strain GPR1, stronger effect = lower value 1.01 | locus YDL074C, strain BRE1, stronger effect = lower value 0.896 | locus YDL101C, strain DUN1, stronger effect = lower value 0.948 | locus YDL134C, strain PPH21, stronger effect = lower value 0.998 | locus YDL185W, strain tfp1, stronger effect = lower value 0.979 | locus YDL192W, strain arf1, stronger effect = lower value 0.966 | locus YDR001C, strain nth1, stronger effect = lower value 0.938 | locus YDR069C, strain doa4, stronger effect = lower value 0.941 | locus YDR101C, strain arx1, stronger effect = lower value 0.989 | locus YDR150W, strain NUM1, stronger effect = lower value 1.02 | locus YDR159W, strain sac3, stronger effect = lower value 0.9 | locus YDR162C, strain NBP2, stronger effect = lower value 0.996 | locus YDR195W, strain ref2 1 | locus YDR297W, strain sur2, stronger effect = lower value 0.927 | locus YDR318W, strain mcm21, stronger effect = lower value 0.968 | locus YDR334W, strain swr1, stronger effect = lower value 0.938 | locus YDR335W, strain msn5, stronger effect = lower value 0.942 | locus YDR388W, stronger effect = lower value 0.967 | locus YDR502C, strain sam2, stronger effect = lower value 0.977 | locus YEL037C, strain rad23, stronger effect = lower value 0.942 | locus YEL061C, strain CIN8 (second series), stronger effect = lower value 0.926 | locus YEL061C, strain CIN8, stronger effect = lower value 0.985 | locus YER015W, strain faa2, stronger effect = lower value 0.945 | locus YER016W, strain bim1, stronger effect = lower value 0.935 | locus YER110C, stronger effect = lower value 0.963 | locus YER111C, strain swi4, stronger effect = lower value 0.96 | locus YER155C, strain BEM2, stronger effect = lower value 0.973 | locus YER167W, strain BCK2, stronger effect = lower value 0.994 | locus YFR010W, strain ubp6, stronger effect = lower value 0.933 | locus YGL078C, strain dbp3, stronger effect = lower value 0.972 | locus YGL086W, strain mad1, stronger effect = lower value 0.973 | locus YGL173C, strain kem1, stronger effect = lower value 0.935 | locus YGL227W, strain vid30, stronger effect = lower value 0.924 | locus YGL248W, strain PDE1, stronger effect = lower value 0.955 | locus YGR078C, strain PAC10, stronger effect = lower value 0.955 | locus YGR135W, strain pre9, stronger effect = lower value 0.98 | locus YGR252W, strain gcn5, stronger effect = lower value 0.96 | locus YHR013C, strain ard1, stronger effect = lower value 0.904 | locus YHR027C, strain rpn1, stronger effect = lower value 0.94 | locus YHR030C, strain SLT2, stronger effect = lower value 0.995 and 0.867 | locus YHR079C, strain IRE1 (second series), stronger effect = lower value 0.974 | locus YHR079C, strain IRE1, stronger effect = lower value 0.868 | locus YHR094C, strain hxt1, stronger effect = lower value 0.965 | locus YHR129C, strain ARP1, stronger effect = lower value 0.976 | locus YHR200W, strain rpn10, stronger effect = lower value 0.963 | locus YIL066C, strain RNR3, stronger effect = lower value 0.996 | locus YIL073C, strain SPO22, stronger effect = lower value 0.949 | locus YIL125W, strain kgd1, stronger effect = lower value 0.964 | locus YIR030C, strain dcg1, stronger effect = lower value 0.958 | locus YJL092W, strain hpr5, stronger effect = lower value 0.923 | locus YJL115W, strain asf1, stronger effect = lower value 0.955 | locus YJL134W, strain LCB3, stronger effect = lower value 0.987 | locus YJL154C, strain vps35, stronger effect = lower value 0.942 | locus YJL168C, strain set2, stronger effect = lower value 0.969 | locus YJL187C, strain SWE1 (second series), stronger effect = lower value 0.954 | locus YJL187C, strain SWE1, stronger effect = lower value 0.933 | locus YJR043C, strain POL32, stronger effect = lower value 1.03 | locus YKL009W, strain mrt4, stronger effect = lower value 0.954 | locus YKL068W, stronger effect = lower value 0.966 | locus YKL085W, strain MDH1 (second series), stronger effect = lower value 0.965 | locus YKL085W, strain MDH1, stronger effect = lower value 0.965 | locus YKR001C, strain vps1, stronger effect = lower value 0.982 | locus YKR091W, strain srl3, stronger effect = lower value 0.934 | locus YLL001W, strain dnm1, stronger effect = lower value 0.932 | locus YLL026W, stronger effect = lower value 0.944 | locus YLL041C, strain sdh2, stronger effect = lower value 0.935 | locus YLR039C, strain RIC1, stronger effect = lower value 1.08 | locus YLR058C, strain SHM2, stronger effect = lower value 0.975 | locus YLR102C, strain apc9, stronger effect = lower value 0.974 | locus YLR258W, strain gsy2, stronger effect = lower value 0.921 | locus YLR262C, strain YPT6, stronger effect = lower value 1.05 | locus YLR268W, strain sec22, stronger effect = lower value 0.958 | locus YLR330W, strain CHS5, stronger effect = lower value 0.973 | locus YLR342W, strain FKS1 (second series), stronger effect = lower value 0.979 | locus YLR357W, strain rsc2, stronger effect = lower value 0.87 | locus YLR370C, strain arc18, stronger effect = lower value 0.945 | locus YLR371W, strain rom2, stronger effect = lower value 0.966 | locus YLR384C, strain iki3, stronger effect = lower value 0.925 | locus YLR418C, strain cdc73, stronger effect = lower value 0.843 | locus YML016C, strain PPZ1, stronger effect = lower value 0.972 | locus YML032C, strain rad52, stronger effect = lower value 0.968 | locus YML120C, strain ndi1, stronger effect = lower value 0.941 | locus YML124C, strain tub3, stronger effect = lower value 0.973 | locus YMR058W, strain fet3, stronger effect = lower value 0.917 | locus YMR078C, strain ctf18, stronger effect = lower value 0.952 | locus YMR125W, strain sto1, stronger effect = lower value 0.929 | locus YMR129W, stronger effect = lower value 0.937 | locus YMR223W, strain ubp8, stronger effect = lower value 0.967 | locus YMR231W, strain pep5, stronger effect = lower value 0.951 | locus YMR307W, strain GAS1, stronger effect = lower value 1.23 | locus YNL067W, strain RPL9B, stronger effect = lower value 0.964 | locus YNL209W, strain ssb2, stronger effect = lower value 0.961 | locus YNL233W, strain BNI4, stronger effect = lower value 0.952 | locus YNL248C, strain rpa49, stronger effect = lower value 0.912 | locus YNL250W, strain rad50, stronger effect = lower value 0.953 | locus YNL271C, strain bni1, stronger effect = lower value 0.944 | locus YNL298W, strain CLA4, stronger effect = lower value 0.953 | locus YNL307C, strain MCK1, stronger effect = lower value 0.918 | locus YNL322C, strain KRE1 (second series), stronger effect = lower value 0.932 | locus YNR049C, strain mso1, stronger effect = lower value 0.924 | locus YNR052C, strain pop2, stronger effect = lower value 0.958 | locus YOL006C, strain TOP1, stronger effect = lower value 0.686 | locus YOL012C, strain htz1 1.23 | locus YOL147C, strain pex11, stronger effect = lower value 0.97 | locus YOR001W, strain rrp6, stronger effect = lower value 0.932 | locus YOR061W, strain CKA2, stronger effect = lower value 0.979 | locus YOR069W, strain VPS5, stronger effect = lower value 0.979 | locus YOR070C, strain gyp1, stronger effect = lower value 0.93 | locus YOR080W, strain dia2, stronger effect = lower value 0.943 | locus YOR083W, strain WHI5, stronger effect = lower value 0.907 | locus YOR106W, strain vam3, stronger effect = lower value 0.896 | locus YOR136W, strain idh2, stronger effect = lower value 0.972 | locus YOR144C, strain elg1, stronger effect = lower value 0.968 | locus YOR316C, strain cot1, stronger effect = lower value 0.966 | locus YPL106C, strain sse1, stronger effect = lower value 0.852 | locus YPL240C, strain hsp82, stronger effect = lower value 0.934 | locus YPL256C, strain CLN2, stronger effect = lower value 0.872 | locus YPR119W, strain clb2, stronger effect = lower value 0.973 | locus YPR141C, strain kar3, stronger effect = lower value 0.954 | locus YPR163C, strain tif3, stronger effect = lower value 0.982 | locus YPR167C, strain met16, stronger effect = lower value 0.958 | strain wtn01, stronger effect = lower value 0.968

— PubChem BioAssay AID1159580 (chemical genetic matrix, 2015)
